PLC-beta3 inh = human PLC-beta3 inhibitors, primary screen, biochemical, fluorescence; AID 720704, 2013; 1-phosphatidylinositol 4,5-bisphosphate phosphodiesterase beta-3 (Homo sapiens), Q01970; Purified PLC-beta3, fluorogenic substrate; inhibition, % at 12.2 µM; hit rate 0.18% among 370,000; in the data active means inhibition above about 11%
PLC-gamma1 inh = PLC-gamma1 enzyme inhibitors, primary screen, biochemical, fluorescence, purified enzyme; 1-phosphatidylinositol 4,5-bisphosphate phosphodiesterase gamma-1 (Homo sapiens), P19174; fluorogenic substrate; inhibition, % at 12.2 µM; hit rate 0.84% among 370,000; in the data active means inhibition above about 9.5%
ADAM10 inh = human ADAM10 inhibitors, primary screen, biochemical, QFRET, HTS; Disintegrin and metalloproteinase domain-containing protein 10 (Homo sapiens), O14672; recombinant ADAM10, EDANS/DABCYL FRET peptide cleavage, 3 h; inhibition, % at 7 µM; hit rate 0.62% among 370,000; AID 720582, 2013;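 active means inhibition above a per-campaign cutoff equal to the mean of compounds falling between control-based bounds plus 3 SD, cut at about 20% in these data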
HGIII-sPLA2 inh = human group III sPLA2 inhibitors, primary screen, biochemical, QFRET, BODIPY PC-A2 liposome substrate. inhibition, % at 12.2 µM. hit rate 0.56% among 370,000. QFRET BODIPY PC-A2 liposome hydrolysis, fluorescence. AID 743126, 2013;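 active means inhibition above mean plus 3 SD of compounds lying within the high and low control bounds, cut at about 19% in these data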
Target sequence (Q9NZ20 whole entry, looked up): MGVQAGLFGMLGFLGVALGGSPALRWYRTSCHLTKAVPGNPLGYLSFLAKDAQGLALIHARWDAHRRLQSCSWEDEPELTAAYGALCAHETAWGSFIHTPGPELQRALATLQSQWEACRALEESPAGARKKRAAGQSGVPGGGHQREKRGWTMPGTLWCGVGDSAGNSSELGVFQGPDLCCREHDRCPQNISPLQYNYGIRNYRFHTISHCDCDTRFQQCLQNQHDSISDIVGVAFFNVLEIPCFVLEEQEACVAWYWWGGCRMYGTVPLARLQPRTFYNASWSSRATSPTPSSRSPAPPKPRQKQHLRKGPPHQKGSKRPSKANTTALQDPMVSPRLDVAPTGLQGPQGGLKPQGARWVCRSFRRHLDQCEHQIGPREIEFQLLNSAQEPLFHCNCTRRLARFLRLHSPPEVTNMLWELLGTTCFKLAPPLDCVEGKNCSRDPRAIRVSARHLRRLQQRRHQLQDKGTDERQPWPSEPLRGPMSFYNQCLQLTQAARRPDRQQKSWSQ
KLK7 zymogen act = proKLK7 zymogen activators, primary screen, biochemical, fluorescence intensity | hit rate 0.9% among 370,000 | purified proKLK7, EDANS-DABCYL substrate fluorescence; 100% is mature enzyme control, 0% vehicle | activation, % at 7 µM | AID 652039, 2013;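 active means activation above the mean of all tested compounds plus 3 SD, computed per campaign excluding outliers beyond control limits, cut at about 13% in these data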
ADAM17 inh = ADAM17 inhibitors, primary screen, biochemical, QFRET; inhibition, % at 6.95 µM; AID 720648, 2013; hit rate 0.83% among 370,000; Disintegrin and metalloproteinase domain-containing protein 17 (Homo sapiens), P78536; recombinant ADAM17, EDANS/DABCYL FRET peptide cleavage;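 active means inhibition above the mean of compounds lying between control limits plus 3 SD, set per campaign, cut at about 8.5% in these data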
hGIII sPLA2 conf = human group III sPLA2 inhibitors, confirmation, biochemical, QFRET, triplicate; shares compounds with HGIII-sPLA2 inh; recombinant hGIII-sPLA2, BODIPY PC-A2 QFRET fluorescence; inhibition, % at 12.2 µM; hit rate 34% among 2,000;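 active means mean inhibition across triplicates above the hit cutoff set in the earlier primary screen, cut at about 19% in these data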
BODIPY interf = 535nm fluorescence optical interference, confirmation, artefact control for HGIII-sPLA2 inhibitor project, biochemical, QFRET. BODIPY FL product fluorescence interference. inhibition, % at 12.2 µM. shares compounds with HGIII-sPLA2 inh. AID 743282, 2014. hit rate 8.5% among 2,000;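 active means average inhibition above the solvent-only control mean plus 3 SD, cut at about 6% in these data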
535nm interf DR = 535nm fluorescence optical interference, dose response, artefact control for HGIII-sPLA2 inhibitor project, biochemical, QFRET; shares compounds with HGIII-sPLA2 inh; BODIPY FL product fluorescence interference, cell-free; IC50, µM; 240 tested, under 10 active; AID 743455, 2014;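 active means IC50 at or below 10 µM; inactive means IC50 above 10 µM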
Of the large screens only hits and unclear results are named; the others gave an inactive call (follow-up assays come after a bar, where shown). Compounds with a hit are over-represented: about 3.4% of the library has one in this group of screens.

CCCCN(CC)C(=O)CSc1nc2ccccc2c(=O)n1CC1COc2ccccc2O1 (configuration not stated)	none
O=C(NNC(=O)c1ccc2ccccc2c1O)NC1CCCCC1	HGIII-sPLA2 inh 26.5 | hGIII sPLA2 conf inactive | BODIPY interf inactive
CN(Cc1ccccc1)C(=O)c1cccnc1	none
CC(C)n1nnnc1C1(C)CN(S(C)(=O)=O)CC(=O)N1Cc1cccc(C(F)(F)F)c1 (configuration not stated)	none
c1ccc(-c2csc(-c3ccc(-c4csnn4)cc3)n2)cc1	HGIII-sPLA2 inh 21.2 | hGIII sPLA2 conf inactive | BODIPY interf inactive
COc1ccccc1NC(=S)NNC(=O)c1ccccc1Br	HGIII-sPLA2 inh 22.1 | hGIII sPLA2 conf inactive | BODIPY interf inactive
Cn1cccc1[C@]1(O)C(=O)Nc2ccc(F)cc21	none
O=C(NNC(=O)c1cc2cc(Br)ccc2oc1=O)c1ccc(O)cc1O	HGIII-sPLA2 inh 20 | hGIII sPLA2 conf 26 | BODIPY interf inactive
Cc1onc(-c2ccccc2)c1C(=O)NC(=S)NNC(=O)c1ccccc1O	HGIII-sPLA2 inh 42.3 | hGIII sPLA2 conf 34.2 | BODIPY interf inactive | 535nm interf DR inactive
Cc1cccc(NC(=S)NNC(=O)c2ccccc2Br)c1	HGIII-sPLA2 inh 31.1 | hGIII sPLA2 conf 25.8 | BODIPY interf inactive
O=C1c2ccsc2SCCN1Cc1cccc(Cl)c1	none
O=C(C1CCC1)N1CCc2cc(S(=O)(=O)N3CCCC3)ccc21	none
O=C(Nc1ccccc1Cl)c1cc(C2CCCN(C(=O)c3cccc(O)c3)C2)on1 (configuration not stated)	none
O=C(CCc1nc(-c2ccccc2F)no1)NCCc1ccccc1F	none
S=c1[nH]nc(COc2ccccc2)n1Cc1ccccc1	HGIII-sPLA2 inh 26.6 | hGIII sPLA2 conf inactive | BODIPY interf inactive
Cc1ccc(C)c(Oc2cc(NC(=O)CCCn3nc(C)c([N+](=O)[O-])c3C)cc([N+](=O)[O-])c2)c1	none
CCn1cc(S(=O)(=O)Nc2ccccc2C(F)(F)F)cn1	none
S=c1[nH]nc(Cc2ccccc2)n1-c1ccc(Cl)cc1	HGIII-sPLA2 inh 20.0 | hGIII sPLA2 conf 20.8 | BODIPY interf inactive
N#Cc1ccc(S(=O)(=O)N2CCCc3nc(-c4ccc(F)cc4)ccc32)cc1	none
C(=N\N=C\c1ccncc1)/c1ccncc1	none
Cc1nn(C)cc1NC(=O)C[C@H]1CC[C@H]2[C@@H](COc3ccc(NC(=O)Nc4ccccc4)cc3C(=O)N2C)O1	none
COC(=O)C[C@@H]1CC[C@H]2[C@@H](COc3ccc(NC(=O)c4ccc(C(F)(F)F)cc4)cc3C(=O)N2C)O1	none
NCCOc1ccc(C23CC4CC(CC(C4)C2)C3)cc1	HGIII-sPLA2 inh 31.2 | hGIII sPLA2 conf inactive | BODIPY interf inactive
C[C@@H]1CCN(C2CC2)S(=O)(=O)c2c(cccc2N2CCC[C@H]2CO)O1	none
S=c1[nH]nc(CCc2ccccc2)n1-c1ccc(Cl)cc1	HGIII-sPLA2 inh 23.8 | hGIII sPLA2 conf 32.2 | BODIPY interf inactive | 535nm interf DR inactive
CC(C)(C)c1ccc(C(=O)Nc2cc(Cl)ccc2-c2nn[nH]n2)cc1	none (no result: KLK7 zymogen act)
COc1cccc2c(=O)c3ccoc3n(C)c12	none
Cc1onc(-c2ccccc2)c1C(=O)NC(=S)NNC(=O)c1ccc(O)cc1O	HGIII-sPLA2 inh 23.5 | hGIII sPLA2 conf 23.1 | BODIPY interf inactive
Nc1c(C(=O)Nc2ccccc2F)sc2nc(-c3ccco3)ccc12	HGIII-sPLA2 inh 19 | hGIII sPLA2 conf inactive | BODIPY interf inactive
CC1CCN(c2c([N+](=O)[O-])c(=O)oc3ccccc23)CC1	HGIII-sPLA2 inh 21 | hGIII sPLA2 conf inactive | BODIPY interf inactive
N#Cc1ccc(CSc2nc3sc4c(c3c(=O)n2-c2ccc(Br)cc2)CCCC4)cc1	none
COc1ccc(C2OCCNC3C2C(=O)N(Cc2ccc(OC)cc2OC)C3Cc2ccccc2)cc1 (configuration not stated)	none (no result: KLK7 zymogen act)
CCOC(=O)c1cnc2ccc(OCC)cc2c1NCc1ccccc1OC	HGIII-sPLA2 inh 24 | hGIII sPLA2 conf inactive | BODIPY interf inactive
COc1ccc(OC)c(S(=O)(=O)N2CCCCC2C(=O)N2CCN(CCO)CC2)c1 (configuration not stated)	none
Cc1cc(C)nc(NC(=O)C(c2ccccc2)c2ccccc2)c1	none
N#Cc1cc(NC2CCCC2)c([N+](=O)[O-])cc1C#N	HGIII-sPLA2 inh 24.9 | hGIII sPLA2 conf inactive | BODIPY interf inactive
Cc1cc(-c2cc(NC(=O)Cc3c[nH]c4ccccc34)ccc2Nc2cccnc2)ccc1F	none
CCSC1=NCCN1S(=O)(=O)c1ccc(Cl)cc1	HGIII-sPLA2 inh 22.0 | hGIII sPLA2 conf inactive | BODIPY interf inactive
O=C(CSc1nc2ccccc2n1Cc1ccccc1)NN=Cc1c[nH]c2ccccc12	none
N#CC(C#N)c1ccnc2ccccc12	HGIII-sPLA2 inh 19 | hGIII sPLA2 conf inactive | BODIPY interf inactive
O=C(NNC(=S)Nc1ccccc1Cl)c1ccccc1Cl	HGIII-sPLA2 inh 25.6 | hGIII sPLA2 conf 34.6 | BODIPY interf inactive | 535nm interf DR inactive
O=C(NC(c1ccc(Cl)cc1)c1c(O)ccc2ccccc12)c1ccccc1 (configuration not stated)	none
COCCCN1C(=O)[C@H](CC(=O)NCc2ccc(OC)c(OC)c2)[C@]2(C(=O)OC)CCCCC=C12	none
OCCN1CCN(CC(O)COc2ccc(C34CC5CC(CC(C5)C3)C4)cc2)CC1 (configuration not stated)	none
CCN(CC)CCNC(=S)Nc1ccc(Cl)cc1	HGIII-sPLA2 inh 21 | hGIII sPLA2 conf inactive | BODIPY interf inactive
COc1ccc(C2C(C(=O)Nc3ccc(Cl)c(Cl)c3)CCC(=O)N2c2ccc(OC)cc2)cc1 (configuration not stated)	none

High-throughput results: PubChem, The Scripps Research Institute Molecular Screening Center
